Results reported in PubChem BioAssay AID1159580 (chemical genetic matrix, 2015).
Among all 5,500 compounds or so, about 2,000 (36%) were called active. About 18% were inconclusive and are not listed. Cut-off read from the data, not from the text of the source: active = normalized growth mostly below about 0.91 (no sharp cut-off); inconclusive = no clear call, values can overlap the other calls; inactive = mostly above about 0.92. This is one part of the list.

Assay: chemical genetic growth profiling, strain panel (AID 1159580);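 note: tested at 20 µM; growth read once vehicle control cultures reached saturation at 30 °C; 1 = growth at the plate median or of vehicle wells; lower values mean less growth of the strain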
Conditions: S. cerevisiae deletion strains, growth OD
[1] = locus YHR030C, strain SLT2, hits give low values
[2] = locus YHR079C, strain IRE1, hits give low values
[3] = locus YJL095W, strain BCK1, hits give low values
[4] = locus YJR066W, strain TOR1, hits give low values
[5] = locus YLR113W, strain HOG1, hits give low values
[6] = locus YNL183C, strain NPR1, hits give low values
[7] = locus YOR231W, strain MKK1, hits give low values
[8] = locus YPL256C, strain CLN2, hits give low values

Measured: normalized growth

OC1(C(F)(F)F)CC(C23CC4CC(CC(C4)C2)C3)=NN1 (centres undefined)
active: locus YAR019C, strain CDC15, hits give low values 0.867 | locus YBR136W, strain MEC1, hits give low values 0.889 | locus YBR160W, strain CDC28, hits give low values 0.891 | locus YDL028C, strain MPS1, hits give low values 0.847 | locus YDL101C, strain DUN1, hits give low values 0.897 | locus YDL108W, strain KIN28, hits give low values 0.892 | locus YDL132W, strain cdc53, hits give low values 0.872 | locus YDL214C, strain PRR2, hits give low values 0.642 | locus YDR052C, strain DBF4, hits give low values 0.882 | locus YDR226W, strain ADK1, hits give low values 0.859 | locus YDR477W, strain SNF1, hits give low values 0.505 | locus YER123W, strain YCK3, hits give low values 0.435 | locus YER133W, strain GLC7, hits give low values 0.57 | locus YFL009W, strain cdc4, hits give low values 0.851 | locus YFL029C, strain CAK1, hits give low values 0.876 | locus YFR019W, strain FAB1, hits give low values 0.527 | locus YFR028C, strain CDC14, hits give low values 0.86 | locus YGR040W, strain KSS1, hits give low values 0.497 | [1] 0.183 | locus YHR205W, strain SCH9, hits give low values 0.531 | locus YIL147C, strain SLN1, hits give low values 0.889 | [3] 0.163 | locus YJL157C, strain FAR1, hits give low values 0.655 | locus YJR016C, strain ILV3, hits give low values 0.891 | [4] 0.411 | locus YKL067W, strain YNK1, hits give low values 0.634 | locus YKL101W, strain HSL1, hits give low values 0.716 | locus YKL193C, strain SDS22, hits give low values 0.888 | locus YKL203C, strain TOR2, hits give low values 0.555 | [5] 0.578 | locus YLR133W, strain CKI1, hits give low values 0.655 | locus YLR403W, strain SFP1, hits give low values 0.469 | locus YML070W, strain DAK1, hits give low values 0.643 | locus YMR001C, strain CDC5, hits give low values 0.881 | locus YMR205C, strain PFK2 (second series), hits give low values 0.735 | locus YMR277W, strain FCP1, hits give low values 0.863 | locus YNL006W, strain LST8, hits give low values 0.892 | locus YNL020C, strain ARK1, hits give low values 0.659 | locus YNL161W, strain CBK1, hits give low values 0.898 | locus YNL207W, strain RIO2, hits give low values 0.867 | locus YNL222W, strain SSU72, hits give low values 0.876 | locus YNL307C, strain MCK1 (second series), hits give low values 0.565 | locus YOR061W, strain CKA2, hits give low values 0.17 | locus YOR119C, strain RIO1, hits give low values 0.521 | locus YOR329C, strain SCD5, hits give low values 0.901 | locus YPL031C, strain PHO85, hits give low values 0.471 | locus YPL153C, strain RAD53, hits give low values 0.517 | locus YPL204W, strain HRR25, hits give low values 0.477 | locus YPL209C, strain IPL1, hits give low values 0.89 | [8] 0.64 | locus YPR025C, strain CCL1, hits give low values 0.893 | strain TSCII, hits give low values 0.858
inactive: locus YBL105C, strain PKC1, hits give low values 0.905 | locus YBR135W, strain CKS1, hits give low values 0.898 | locus YDL017W, strain CDC7, hits give low values 0.913 | locus YDR054C, strain cdc34, hits give low values 0.88 | locus YFR003C, strain YPI1, hits give low values 0.905 | locus YGR052W, strain FMP48, hits give low values 0.62 | locus YGR092W, strain DBF2, hits give low values 0.487 | [2] 0.645 | locus YHR082C, strain KSP1, hits give low values 0.688 | locus YJL128C, strain PBS2, hits give low values 0.946 | locus YJR066W, strain TOR1 (second series), hits give low values 0.718 | locus YKL048C, strain ELM1, hits give low values 0.884 | [6] 0.618 | locus YOL078W, strain AVO1, hits give low values 0.893 | locus YOL136C, strain PFK27, hits give low values 0.715 | [7] 0.637 | locus YPR106W, strain ISR1, hits give low values 0.915 | locus YPR111W, strain DBF20, hits give low values 0.875 | strain NNK1, hits give low values 0.921

CC(=O)OCC(=O)[C@@]1(O)[C@@H](C)CC2C3CCC4=CC(=O)C=C[C@]4(C)[C@@]3(F)[C@@H](O)C[C@@]21C (some centres undefined)
inactive: [1] 1.06 | [2] 1.05 | [3] 1.01 | [4] 1 | [5] 0.994 | [6] 0.991 | [7] 1.05 | [8] 1.06
